# PubChem BioAssay AID1851 (National Center for Advancing Translational Sciences (NCATS), 2009)
# Values joined by “and” are separate entries in the source; they are usually repeats but may differ in a detail not shown here. Identical values can stand only once. About 5,700 (36%) of roughly 16,000 compounds were called active. Another 24% or so got no clear call; they are omitted. The list shows a part of the results. Values without a mark were called inactive. Calls come from the whole dose curve; as a rule, active = well fitted curve in the direction sought with a large enough effect; inconclusive = small, poorly fitted or top-dose-only effect, or effect the other way; inactive = no such curve, though single readings can be large or run the other way. Square brackets hold non-standard residues; d marks the D form. Peptide text beside a SMILES is read from it.
# Biological target: Cytochrome P450 1A2 (Homo sapiens) (UniProt P05177)
# Experiment: Cytochrome panel assay with activity outcomes
# Settings: recombinant CYP, pro-luciferin dealkylation, luminescence, p450-cyp1a2; series mostly up to 57.1 µM; activity, negative = inhibition: at the top concentration
# % is set by controls: 0 for no effect and ±100 for the full control effect.
# Sequence of Cytochrome P450 1A2 (Homo sapiens) (P05177 whole entry, looked up): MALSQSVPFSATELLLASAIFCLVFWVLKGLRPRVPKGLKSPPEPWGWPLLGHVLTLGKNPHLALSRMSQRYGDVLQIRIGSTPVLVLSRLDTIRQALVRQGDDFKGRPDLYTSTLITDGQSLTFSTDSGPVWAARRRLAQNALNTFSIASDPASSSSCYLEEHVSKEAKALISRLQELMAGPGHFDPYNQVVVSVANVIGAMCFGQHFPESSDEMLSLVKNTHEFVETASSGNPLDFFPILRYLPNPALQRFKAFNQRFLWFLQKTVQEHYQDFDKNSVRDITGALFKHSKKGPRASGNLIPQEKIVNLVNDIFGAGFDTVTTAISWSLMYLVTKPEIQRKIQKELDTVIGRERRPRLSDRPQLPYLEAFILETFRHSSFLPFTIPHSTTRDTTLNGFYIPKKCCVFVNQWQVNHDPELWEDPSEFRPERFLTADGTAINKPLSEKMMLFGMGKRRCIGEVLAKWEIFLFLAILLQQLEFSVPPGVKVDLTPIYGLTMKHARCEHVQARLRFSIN
Compound,AC50,"activity, negative = inhibition"
O=C(c1cc(C(F)(F)F)cc(C(F)(F)F)c1)N1CCC[C@@]2(CCN(Cc3ccncc3)C2)C1,12.6 µM (active),
COc1ccccc1CNc1cc(-c2cccnc2)ncn1,1 µM (active),
Cc1ccc2nc(-c3cccnc3)oc2c1,5.01 µM (active),
Cn1ncc2c(NCCc3ccccc3)nc(Cl)nc21,2.51 µM (active),
CO[C@@H]1COC(=O)[C@H](COCc2ccccc2)NC(=O)C/C=C\[C@@H](C)[C@H](OC)COC(=O)[C@@H](C)NC(=O)C/C=C\[C@H]1C,,3.31% [at 11.4 µM]
OCCNCCCOc1cccc(Cl)c1Cl,0.2 µM (active),
CC(C)CO/N=C1/C[C@@H](O)[C@@H](O)[C@@H]2[C@@H]3C(=O)N(C[C@@H]4CCCO4)C(=O)[C@H]3CC[C@@H]12,,-0.346% [at 11.4 µM]
CN(CCO)Cc1ncccc1O,,-10% [at 2.29 µM]
CCOC(=O)/C(=C/Nc1ccccc1)[N+](=O)[O-],2.82 µM (active),
CO[C@]1(C2=NCCN2)COc2ccccc2O1,,-19%
O=C(Cn1c(-c2cscn2)nc2ccccc21)Nc1cc(F)ccc1F,2.51 µM (active),
O=c1c2ccc(Cl)cc2nc(-c2cccc(C(F)(F)F)c2)n1O,1.26 µM (active),
O=C(N/N=C/c1ccc(Sc2nc3ccccc3s2)c([N+](=O)[O-])c1)c1ccccn1,,-13.5%
COCCNc1ccnc(-c2c(C)noc2C)n1,2.51 µM (active),
Cc1ccc2nc(NC(=O)COC(=O)c3ccc(Br)o3)sc2c1,4.47 µM (active),
COc1ccc(CC(NC(C)=O)C(=O)NC2CCN(C(=O)Nc3ccc(Cl)cc3)CC2)cc1OC (stereo not drawn),,-18.2%
CS(=O)(=O)c1nc(-c2ccccc2)cc(-c2ccccc2)c1C#N,0.891 µM (active),
O=C(NNC(=O)c1ccccc1)C(=O)N1CCCCC1,,-0.824%
COc1ccc(CNC(=O)C2CC(c3cccc([N+](=O)[O-])c3)=NO2)cc1 (stereo not drawn),15.8 µM (active),
COC(=O)C1=C(C)OC(N)=C(C#N)C1c1cc(OC)ccc1OC (stereo not drawn),15.8 µM (active),
NC(=O)c1nnn(Cc2cc(Cl)c(C(=O)c3ccc(Cl)cc3)c(Cl)c2)c1N,,-2.19% [at 2.29 µM]
O=C(CNS(=O)(=O)c1ccc(Br)s1)N1CCC(N2CCCCC2)CC1,,-3.52%
CO[C@H]1COC(=O)C/C=C\[C@@H](C)COC(=O)[C@@H](OCc2ccccc2)/C=C\[C@@H]1C,,-1.45% [at 11.4 µM]
CCN1C(=O)[C@H]2[C@H]3[C@H](O)[C@H](O)C/C(=N/NC(=O)OCc4ccccc4)[C@H]3CC[C@@H]2C1=O,,-7.29% [at 11.4 µM]
Cc1cc(C)nc(SCc2nnc(SCC(N)=O)n2Cc2ccco2)n1,,-2.93%

Compound,AC50,"activity, negative = inhibition"
COc1cccc(-c2nccc(NCc3cccc(C)c3)n2)c1,0.316 µM (active),
COc1cc(C)ccc1OCCCOc1ccccc1Cl,2.51 µM (active),
Cn1cnc2c(NCc3ccccc3)nc(NCCO)nc21,5.01 µM (active),
Nc1cccc2cnccc12,12.6 µM (active),
C=CCOc1c(Br)cc(CNc2ccc(NC(=O)C(C)C)c(OC)c2)cc1OC,15.8 µM (active),
C[C@H]1CC(C)(C)C[C@@](OCCN2CCCCC2)(c2ccccc2)C1,,0.209% [at 11.4 µM]
C=CCSc1ncccc1C(=O)NCc1ccc(C)cc1,0.794 µM (active),
N#CCCn1c(=O)c(-c2cccs2)nc2cnc(Nc3ccccc3)nc21,5.01 µM (active),
COc1ccc(CC(=O)N2CCN(c3ccc(C4=NNC(=O)CC4C)cc3)CC2)cc1 (stereo not drawn),,3.77%
O=C(NCc1cc(F)cc2c1OCCO2)[C@H]1C[C@@H]1[C@H](NP(=O)(c1ccccc1)c1ccccc1)c1ccccc1,15.8 µM (active),
COc1ccc(-c2cc(-c3cc(F)ccc3O)[nH]n2)cc1OC,6.31 µM (active),
Cc1ccc(C(=O)N/C(=C/C=C/c2ccccc2)C(=O)NCc2ccco2)cc1,,-19.3%
O=C(CCCCC(=O)Nc1c(I)cc(I)c(C(=O)O)c1I)Nc1c(I)cc(I)c(C(=O)O)c1I,,-8.15% [at 25.6 µM]
O=C(CN(c1ccccc1)S(=O)(=O)c1ccccc1)NCCSCc1ccco1,,-14.5%
O=C(COc1cccc2ccccc12)N1c2ccccc2CCc2ccccc21,6.31 µM (active),
CCOC(=O)c1sc2nc(CC(=O)OC)nc(NCc3ccc(F)cc3)c2c1C,14.1 µM (active),
C=CCn1c(-c2cccn(Cc3ccccc3)c2=O)n[nH]c1=S,,8.59%
COC(=O)[C@@]1(Cc2ccc(F)cc2)[C@@H]2[C@@H](CC(=O)[C@H]2CC(=O)C(=O)N(C)C)CN1C(=O)c1ccccc1,,-11.5%
CCCCOc1ccc(CNn2c(C)nc3ccccc3c2=O)cc1,15.8 µM (active),
CC(=O)OC[C@@H]1O[C@@H](O/N=C2/C[C@@H](O)[C@@H](O)[C@@H]3[C@@H]4C(=O)N(Cc5ccccc5)C(=O)[C@H]4CC[C@@H]23)[C@H](OC(C)=O)[C@H](OC(C)=O)[C@@H]1OC(C)=O,,-3.54% [at 11.4 µM]
O=C(c1csnn1)N1CCC[C@@]2(CCN(Cc3nccs3)C2)C1,,-3.58%
CCCc1c(-c2ccc(O)cc2)nn(-c2ccc(O)cc2)c1-c1ccc(O)cc1,20 µM (active),
CN1CCN(c2ccc([N+](=O)[O-])cc2S(=O)(=O)N2CCOCC2)CC1,,6.31%
CN(C)c1ncc2ncc(=O)n(C)c2n1,6.31 µM (active),
COc1ncc2nc(C)c(=O)n(-c3ccccc3)c2n1,5.01 µM (active),

Compound,AC50,"activity, negative = inhibition"
Cc1ccc(CNCC(O)(c2ccc(F)cc2)c2ccc(F)cc2)cc1,,-25.5%
Cc1ccc([C@@]2(C)CC/C(=N/N=C3\CC[C@](C)(c4ccc(C)c(C)c4)c4cc(C)c(C)cc43)c3cc(C)c(C)cc32)cc1C,,-12.4% [at 11.4 µM]
O=C(NC12CC3CC(CC(C3)C1)C2)C12CC3CC(C1)CC(n1cnc(Cl)n1)(C3)C2,,-11.9%
COc1ccc(C2CC(C(F)(F)F)n3nc(C(=O)N(C)Cc4cn(C)nc4C)c(Cl)c3N2)cc1 (stereo not drawn),,-44.6%
O=C(COC(=O)c1cccnc1Cl)c1ccccc1,11.2 µM (active),
c1ccc(-c2ccc(N3CC4(CCNCC4)C3)cc2)cc1,15.8 µM (active),
COc1ccc(C(C(=O)NCc2ccccc2)N(Cc2cccs2)C(=O)c2cnccn2)cc1 (stereo not drawn),,7.23%
CN(C)C[C@H]1CCC[C@@H](CN(C)C)C1=O,,-12.2% [at 11.4 µM]
CCN(CC)C(=S)SSC(=S)N(CC)CC,6.31 µM (active) and 1.58 µM (active),
CC(=O)Nc1ccc(S(=O)(=O)NC(CC(=O)NCCCN2CCOCC2)C(C)C)cc1 (stereo not drawn),,1.91%
CC(C)OC(=O)CN1CCN(C2c3ccccc3-c3ccccc32)CC1,12.6 µM (active),
Cc1ccc(NC(=S)N2CCN(C(=O)C3CCCO3)CC2)c(C)c1 (stereo not drawn),,-2.91%
COc1ccc(/C=C/C(=O)Nc2nc(C)cc(C)n2)cc1OC,5.01 µM (active),
COc1ccc(NC(=O)N2CCCC3(CCN(S(=O)(=O)c4ccccc4)CC3)C2)cc1,,-19.8%
O=S(=O)(/N=C(\Sc1ccccc1)c1ccccc1)c1ccc(Cl)cc1,8.91 µM (active),
CCSc1nnc(NC(=O)Cc2ccc(OC)c(OC)c2)s1,,-25.9%
N[C@H](CCC(=O)NCC(=O)O)C(=O)O,,-17.4%
O[C@@H]1[C@@H](OCc2ccccc2)OC[C@H](O)[C@@H]1O,,-15.1% [at 11.4 µM]
CC1(c2ccccc2)NC(=O)N(CC(=O)NCCC2=CCCCC2)C1=O (stereo not drawn),11.2 µM (active),
Cc1ccc(-c2n[nH]c(=S)n2/N=C/c2cccn2C)cc1,3.55 µM (active),
CC(C)(C)C(=O)Nc1cccc(-c2nc3ccccc3c(=O)o2)c1,11.2 µM (active),
Cn1c(=O)c2[nH]c(CCS)nc2n(C)c1=O,,-15.3% [at 11.4 µM]
Cc1cc2c(nc1C)CCCN2C[C@H](C)O/N=C1/[C@H]2O[C@@H]2[C@@H](O)[C@H]2[C@H]1CCn1c(=O)n(-c3ccccc3)c(=O)n12,,2.9% [at 11.4 µM]
COc1cc2c3c(c1OC)C1(C=CC(=O)C=C1)CC3N(C(=O)c1ccccc1)CC2 (stereo not drawn),,-2.36%
CC(C)OCCCNC(=O)C1CC(=O)N(C2CCCCCCC2)C1 (stereo not drawn),,-16.6%

Compound,AC50,"activity, negative = inhibition"
Cc1nc2nc[nH]n2c(=O)c1NC(=O)CC12CC3CC(CC(C3)C1)C2,,-10.9%
COc1ccc(OC)c2[nH]c(=O)c(CCNS(=O)(=O)c3ccc(Cl)cc3)cc12,12.6 µM (active),
NCc1ccc(S(N)(=O)=O)cc1,,-4.42% [at 25.6 µM]
O=C(Nc1cnn(Cc2ccc(Cl)cc2Cl)c1)c1cc(-c2cccs2)on1,2.51 µM (active),
COc1ccc(CCn2c3c(c(=O)[nH]c2=O)C(NC(=O)c2cccs2)(C(F)(F)F)C(=O)N3)cc1OC (stereo not drawn),,-9.34%
CC(C)(C)[Si](C)(C)c1c2c(nc3ccc(OCc4ccccc4)cc13)-c1cccc(=O)n1C2,5.01 µM (active),
COc1cccc(C(=O)n2c(SC)nc3cc4c(cc32)OCCO4)c1,5.01 µM (active),
CC[C@@H](c1ccccc1)n1c(=O)n2n(c1=O)[C@H]1[C@H](O)[C@H]3O[C@@H]3/C(=N/OCc3ccccc3)[C@@H]1CC2,,-0.045% [at 11.4 µM]
CC1Cc2ccccc2N1C(=O)C1CCCCN1S(=O)(=O)c1ccccc1 (stereo not drawn),,-7.61%
O=C(O)c1cc2c(o1)CCC/C2=N\O,,-4.91%
CCOC(=O)CCN1C(=O)[C@H]2[C@@H]3[C@H](O)[C@H](O)CC(=O)[C@H]3CC[C@H]2C1=O,,-2.79% [at 11.4 µM] and -9.9% [at 11.4 µM]
C/C(=N/NS(=O)(=O)c1ccc(C)cc1)c1cccc(NC(=O)c2cccc(Cl)c2)c1,14.1 µM (active),
C[n+]1ccc(/C=C/c2ccc(Br)cc2)cc1,,-10.8%
O=C(NCCc1c[nH]c2ccccc12)C1CCN(c2nnc(N3CCCC3=O)s2)CC1,20 µM (active),
NCC(=O)N[C@H](CO)C(=O)O (H-Gly-[dS]-OH),,-8.79% [at 11.4 µM]
CN(C)C(CNC(=O)NC1CCCCC1)c1cccnc1 (stereo not drawn),,-32.9%
CCCc1nnc(SCC(=O)N2CCCC(C)C2)n1CC1CCCO1 (stereo not drawn),,7.21%
Cc1ccccc1C(C(=O)NCc1ccccc1)N(Cc1ccco1)C(=O)c1ccccn1 (stereo not drawn),,-0.421%
O=C(c1cnccn1)N1CCC[C@@]2(CCN(Cc3ccncc3)C2)C1,15.8 µM (active),
Cc1cc(C)n(-c2nc3c(c(=O)[nH]c(=O)n3C)n2CC(C)C)n1,,-18.7%
CC1=C(C(=O)O)N2C(=O)C(NC(=O)c3ccn(C)n3)C2SC1 (stereo not drawn),,18.7%
O[C@H](CNc1ccccn1)c1ccccc1,,-29.6% [at 11.4 µM]
CC(C)N(CC(=O)O)CC(=O)O,,-20.9% [at 11.4 µM]
